Results from PubChem BioAssay.
Activity calls are given as the source filed them.

Key:
[1] = tested on: Plasmodium falciparum Sir2 (PF13_0152, Sir2A); test: Plasmodium falciparum Sir2A binding compounds – biochemical, small-molecule microarray, 635 nm fluorescence, primary screen (AID 1098); details: fluorescence 635 nm, higher = more signal;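 further: score merges spot fluorescence intensity with its signal-to-noise ratio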
[2] = probe aDKK1 binding to arrayed compounds – biochemical, biotinylated probe, 635/667 nm fluorescence, primary screen (AID 1099); details: small-molecule microarray, higher = more signal;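 further: score merges 667nm spot fluorescence with signal to noise across triplicate slides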
[3] = probe aCHRDL2 binding to arrayed compounds – biochemical, biotinylated probe, 635/667 nm fluorescence, primary screen (AID 1100); details: small-molecule microarray, higher = more signal
[4] = change in splice reporter luminescence, either direction, cell-based, HEK293, spliceosome inhibition project, primary screen (AID 1101); details: HEK293 splicing luciferase reporter, 24 h, higher = more signal, called active from +8 up or from −8 down;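 further: HEK293 cells carrying a splicing-competent luciferase reporter gene; test concentration not given here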
[5] = molecular target: Fibroblast growth factor 10 (Homo sapiens) (UniProt O15520); test: compounds binding fibroblast growth factor 10 – biochemical, small-molecule microarray, 635 nm fluorescence, primary screen (AID 1102); details: FGF10 binding, fluorescence 635 nm, higher = more signal
Fibroblast growth factor 10 (Homo sapiens), sequence (O15520 whole entry, looked up): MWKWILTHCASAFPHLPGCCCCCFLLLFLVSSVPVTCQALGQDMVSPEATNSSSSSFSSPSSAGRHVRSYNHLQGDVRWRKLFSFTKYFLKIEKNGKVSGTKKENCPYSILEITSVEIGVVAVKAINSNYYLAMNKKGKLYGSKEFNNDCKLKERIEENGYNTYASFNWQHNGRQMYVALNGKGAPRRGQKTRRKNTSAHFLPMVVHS

[6] = tested on: glycogen synthase kinase-3 (GSK3A per assay name; protocol says GSK3B); test: compounds binding glycogen synthase kinase-3 – biochemical, small-molecule microarray, 635 nm fluorescence, GSK3A, primary screen (AID 1103); details: fluorescence 635 nm, higher = more signal; further: the record names both GSK3A and GSK3B
[7] = molecular target: Epidermal growth factor receptor (Homo sapiens) (UniProt P00533); test: compounds binding epidermal growth factor receptor – biochemical, small-molecule microarray, 635 nm fluorescence, primary screen (AID 1104); details: EGFR binding, higher = more signal;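 further: score merges 667 nm emission intensity with spot signal to noise over triplicate slides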
Epidermal growth factor receptor (Homo sapiens), sequence (P00533 whole entry, looked up): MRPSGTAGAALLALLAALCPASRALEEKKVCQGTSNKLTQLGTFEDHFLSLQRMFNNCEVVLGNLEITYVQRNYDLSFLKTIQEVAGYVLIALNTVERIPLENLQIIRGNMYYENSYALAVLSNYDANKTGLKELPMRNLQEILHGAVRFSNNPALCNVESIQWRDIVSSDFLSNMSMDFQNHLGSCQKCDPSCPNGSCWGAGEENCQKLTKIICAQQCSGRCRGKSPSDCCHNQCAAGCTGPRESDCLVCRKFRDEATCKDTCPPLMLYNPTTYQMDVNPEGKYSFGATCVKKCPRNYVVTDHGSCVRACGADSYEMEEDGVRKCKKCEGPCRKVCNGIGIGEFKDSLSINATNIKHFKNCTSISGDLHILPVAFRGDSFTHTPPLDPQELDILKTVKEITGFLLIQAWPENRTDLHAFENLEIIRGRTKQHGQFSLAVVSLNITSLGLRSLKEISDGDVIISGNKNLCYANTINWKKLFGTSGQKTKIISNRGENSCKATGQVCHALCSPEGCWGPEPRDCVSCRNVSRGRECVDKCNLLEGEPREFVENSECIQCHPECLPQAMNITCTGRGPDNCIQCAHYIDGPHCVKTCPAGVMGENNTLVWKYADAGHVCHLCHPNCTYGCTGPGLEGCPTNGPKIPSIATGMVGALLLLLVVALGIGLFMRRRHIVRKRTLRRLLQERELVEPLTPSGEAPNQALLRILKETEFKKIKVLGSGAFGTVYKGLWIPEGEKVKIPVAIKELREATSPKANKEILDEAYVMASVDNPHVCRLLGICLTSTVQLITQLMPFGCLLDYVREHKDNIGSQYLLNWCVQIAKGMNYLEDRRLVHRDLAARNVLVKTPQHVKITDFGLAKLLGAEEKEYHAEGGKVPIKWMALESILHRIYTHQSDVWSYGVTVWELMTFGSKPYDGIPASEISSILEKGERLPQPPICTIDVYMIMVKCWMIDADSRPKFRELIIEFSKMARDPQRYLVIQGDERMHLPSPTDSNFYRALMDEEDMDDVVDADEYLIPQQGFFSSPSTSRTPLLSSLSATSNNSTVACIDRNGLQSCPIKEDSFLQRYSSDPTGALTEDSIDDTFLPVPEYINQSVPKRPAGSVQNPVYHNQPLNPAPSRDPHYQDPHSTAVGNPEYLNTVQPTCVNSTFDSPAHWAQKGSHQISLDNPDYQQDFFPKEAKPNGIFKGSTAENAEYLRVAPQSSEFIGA

[8] = molecular target: Follistatin-related protein 3 (Homo sapiens) (UniProt O95633); test: compounds binding follistatin-related protein 3 – biochemical, small-molecule microarray, 635 nm fluorescence, primary screen (AID 1105); details: FSTL3 binding, higher = more signal;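 further: score merges emission near 667 nm and signal to noise per printed spot across three slides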
Follistatin-related protein 3 (Homo sapiens), sequence (O95633 whole entry, looked up): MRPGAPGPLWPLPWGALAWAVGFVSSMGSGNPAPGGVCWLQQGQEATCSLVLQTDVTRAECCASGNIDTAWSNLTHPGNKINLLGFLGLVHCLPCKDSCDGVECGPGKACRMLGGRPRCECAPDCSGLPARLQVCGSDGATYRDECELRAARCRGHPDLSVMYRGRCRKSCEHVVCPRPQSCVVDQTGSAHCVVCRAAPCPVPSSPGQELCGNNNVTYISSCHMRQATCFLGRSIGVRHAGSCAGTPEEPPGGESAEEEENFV

[9] = molecular target: Dickkopf-related protein 1 (Homo sapiens) (UniProt O94907); test: small molecules binding DKK1 protein – biochemical, small-molecule microarray, 635 nm fluorescence scan, primary screen (AID 1106); details: higher = more signal;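 further: score merges emission near 667 nm with signal to noise over three replicate slides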
Dickkopf-related protein 1 (Homo sapiens), sequence (O94907 whole entry, looked up): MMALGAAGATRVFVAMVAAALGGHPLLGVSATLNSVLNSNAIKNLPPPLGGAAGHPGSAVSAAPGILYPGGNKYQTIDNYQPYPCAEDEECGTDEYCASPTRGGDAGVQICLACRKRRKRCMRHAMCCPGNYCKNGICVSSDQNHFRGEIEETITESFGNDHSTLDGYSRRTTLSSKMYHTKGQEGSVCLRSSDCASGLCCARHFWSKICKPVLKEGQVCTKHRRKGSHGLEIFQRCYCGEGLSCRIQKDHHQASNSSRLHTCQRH

[10] = tested on: Inhibin beta A chain (activin A); test: small molecules binding activin A – biochemical, small-molecule microarray, 635 nm fluorescence scan, primary screen (AID 1107); details: INHBA, higher = more signal;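 further: mouse activin A protein probed at 4.33 µg/mL on printed slides; score merges bound-protein fluorescence near 667 nm with spot signal-to-noise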
[11] = tested on: Human papillomavirus type 1a protein E7 (residues 44-93); test: small molecules binding HPV E7 44-93 – biochemical, small-molecule microarray, residues 44-93, 635 nm fluorescence, primary screen (AID 1108); details: fluorescence 635 nm, higher = more signal;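 further: E7 fragment applied at 1 µg/mL in TBST for 1 h at 4 C; score combines spot fluorescence with its signal to noise ratio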
[12] = hepatitis C replication reporter changes, two-sided – Huh7 cells, luciferase reporter, HCV replication inhibitor project, primary screen (AID 1109); details: Huh7 HCV replicon luciferase reporter, 48 h; higher = more signal;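 further: huh7 hepatoma cells harbouring a luciferase neomycin HCV replicon reporter; luciferase luminescence as measure of HCV replicon replication; test concentration not given here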
[13] = molecular target: Left-right determination factor 2 (Homo sapiens) (UniProt O00292); test: small molecules binding LEFTY2 protein – biochemical, small-molecule microarray, 635 nm fluorescence scan, primary screen (AID 1110); details: higher = more signal
Left-right determination factor 2 (Homo sapiens), sequence (O00292 whole entry, looked up): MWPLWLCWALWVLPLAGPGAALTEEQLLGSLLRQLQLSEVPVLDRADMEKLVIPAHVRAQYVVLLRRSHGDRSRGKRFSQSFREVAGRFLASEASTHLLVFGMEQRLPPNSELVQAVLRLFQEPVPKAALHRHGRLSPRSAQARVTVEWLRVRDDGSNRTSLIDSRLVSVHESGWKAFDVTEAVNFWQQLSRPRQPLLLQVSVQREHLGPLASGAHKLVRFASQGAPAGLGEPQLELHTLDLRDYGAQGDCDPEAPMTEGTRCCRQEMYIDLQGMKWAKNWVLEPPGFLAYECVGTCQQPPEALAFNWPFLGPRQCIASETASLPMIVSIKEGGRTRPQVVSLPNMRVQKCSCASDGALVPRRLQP

[14] = molecular target: Calmodulin-1 (Homo sapiens) (UniProt P0DP23); test: small molecules binding calmodulin-1 with EGTA – biochemical, small-molecule microarray, Cy5-labelled CALM1, profiling panel (AID 1111); details: Cy5-CALM1 binding fluorescence, higher = more signal;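 further: labelled calmodulin applied in Tris saline Tween buffer holding calcium plus EGTA and DTT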
[15] = molecular target: Calmodulin-1 (Homo sapiens) (UniProt P0DP23); test: small molecules binding Ca-loaded calmodulin-1 – biochemical, small-molecule microarray, Cy5-labelled CALM1, plus calcium, artefact control for SMM control-protein annotation, profiling panel (AID 1112); details: Cy5-CALM1 binding fluorescence, higher = more signal;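 further: score merges spot fluorescence with signal to noise from triplicate slides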
[16] = probe aWnt5a binding to arrayed compounds – biochemical, biotinylated probe, 635/667 nm fluorescence, primary screen (AID 1113); details: small-molecule microarray, higher = more signal;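 further: score merges 667 nm fluorescence intensity with signal-to-noise per printed feature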
[17] = probe aShh binding to arrayed compounds – biochemical, biotinylated probe, 635/667 nm fluorescence, primary screen (AID 1114); details: small-molecule microarray, higher = more signal;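 further: probe is biotin-labelled aShh protein from a stem cell growth factor screen; measures binding of labelled protein to compounds printed on the slide; score merges feature fluorescence at 667 nm with signal-to-noise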
[18] = probe aNog binding to arrayed compounds – biochemical, biotinylated probe, 635/667 nm fluorescence, primary screen (AID 1115); details: small-molecule microarray, higher = more signal;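 further: probe is biotinylated aNog protein used at 0.15 µg/mL for 1 h at 4 C; z-score combines 667 nm fluorescence of each spot with its signal to noise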
[19] = molecular target: Torsin-1A-interacting protein 1 (Homo sapiens) (UniProt Q5JTV8); test: compound microarray binding of lysate hLAP1 – cell lysate, small-molecule microarray, COS7 lysate, 635/667 nm fluorescence, primary screen (AID 1116); details: 635 nm fluorescence, higher = more signal
Torsin-1A-interacting protein 1 (Homo sapiens), sequence (Q5JTV8 whole entry, looked up): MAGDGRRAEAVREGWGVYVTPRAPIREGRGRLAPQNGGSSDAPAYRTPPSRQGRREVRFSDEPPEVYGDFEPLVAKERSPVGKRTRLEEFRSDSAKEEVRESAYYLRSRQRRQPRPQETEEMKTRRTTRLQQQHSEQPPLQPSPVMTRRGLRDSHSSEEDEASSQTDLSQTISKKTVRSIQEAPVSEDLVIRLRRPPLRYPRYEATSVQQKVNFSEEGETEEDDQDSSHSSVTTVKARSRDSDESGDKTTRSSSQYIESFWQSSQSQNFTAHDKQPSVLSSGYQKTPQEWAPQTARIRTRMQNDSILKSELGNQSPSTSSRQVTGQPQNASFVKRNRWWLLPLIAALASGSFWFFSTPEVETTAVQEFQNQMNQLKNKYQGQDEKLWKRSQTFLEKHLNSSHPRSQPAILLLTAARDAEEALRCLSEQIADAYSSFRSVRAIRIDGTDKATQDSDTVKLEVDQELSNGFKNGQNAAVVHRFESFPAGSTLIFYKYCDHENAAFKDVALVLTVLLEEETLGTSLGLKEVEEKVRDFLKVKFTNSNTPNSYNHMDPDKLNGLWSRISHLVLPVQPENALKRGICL

[20] = molecular target: Alpha-bungarotoxin (Bungarus multicinctus) (UniProt P60615); test: compounds binding labelled alpha-BTX control protein – biochemical, small-molecule microarray, Alexa647 label, 635/667 nm fluorescence, artefact control for SMM control protein annotation, profiling panel (AID 1117); details: alpha-BTX-A647 binding fluorescence, higher = more signal
Alpha-bungarotoxin (Bungarus multicinctus), sequence (P60615 whole entry, looked up): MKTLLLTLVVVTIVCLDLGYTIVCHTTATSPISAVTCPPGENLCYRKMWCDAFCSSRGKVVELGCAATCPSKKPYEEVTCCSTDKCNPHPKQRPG

C=CCN1C(=O)[C@]2(O[C@H](CCO)[C@@H]([Si](C)(C)c3ccc(OC)cc3)[C@@H]2C)c2cc(N3C(=O)c4cccc5cccc3c45)ccc21
composite z-score [1]: 1.18 | composite z-score [2]: 0.0458 | composite z-score [3]: 0.151 | z-score [4]: -2.45 (inactive) | composite z-score [5]: 0.446 | composite z-score [6]: 0.398 | composite z-score [7]: -0.0841 | composite z-score [8]: 0.286 | composite z-score [9]: -0.255 | composite z-score [10]: 0.552 | composite z-score [11]: 1.17 | z-score [12]: -5.11 | composite z-score [13]: 0.164 | composite z-score [14]: 0.719 | composite z-score [15]: 0.124 | composite z-score [16]: -0.159 | composite z-score [17]: 0.0639 | composite z-score [18]: -0.338 | composite z-score [19]: 0.374 | composite z-score [20]: 0.3

CN1C(=O)[C@]2(Cc3ccccc3)N=C(c3ccc(OCCCO)cc3)O[C@@H]2c2ccccc21
composite z-score [1]: 1.19 | composite z-score [2]: 0.566 | composite z-score [3]: 0.913 | z-score [4]: -1.18 (inactive) | composite z-score [5]: 1.33 | composite z-score [6]: 1.28 | composite z-score [7]: 0.367 | composite z-score [8]: 0.459 | composite z-score [9]: 0.505 | composite z-score [10]: 1.14 | composite z-score [11]: 1.46 | z-score [12]: -1.36 | composite z-score [13]: 0.235 | composite z-score [14]: 0.33 | composite z-score [15]: -0.323 | composite z-score [16]: 0.0761 | composite z-score [17]: 0.0469 | composite z-score [18]: 0.849 | composite z-score [19]: 1.3 | composite z-score [20]: 0.51

COC(=O)[C@@]1(Cc2ccc(F)cc2)[C@H]2c3cc(C(=O)N4CCCC4)n(Cc4ccc(C)o4)c3C[C@H]2CN1C(=O)c1ccccc1
composite z-score [1]: 1.55 | composite z-score [2]: 0.72 | composite z-score [3]: 1.02 | z-score [4]: 3.29 (inactive) | composite z-score [5]: 1.08 | composite z-score [6]: 0.899 | composite z-score [7]: 0.0358 | composite z-score [8]: 0.596 | composite z-score [9]: -0.177 | composite z-score [10]: 0.87 | composite z-score [11]: 1.4 | z-score [12]: -2.32 | composite z-score [13]: -0.699 | composite z-score [14]: 1.48 | composite z-score [15]: 0.558 | composite z-score [16]: 0.319 | composite z-score [17]: 0.862 | composite z-score [18]: -0.632 | composite z-score [19]: 0.11 | composite z-score [20]: 0.948

CN(C)C(=O)[C@]1(Cc2ccccc2CN=[N+]=[N-])N=C(c2ccc(OCCCO)cc2)O[C@@H]1c1ccccc1CN=[N+]=[N-]
composite z-score [1]: 0.0579 | composite z-score [2]: 0.423 | composite z-score [3]: 0.708 | z-score [4]: 0.646 (inactive) | composite z-score [5]: 1.17 | composite z-score [6]: 1.32 | composite z-score [7]: -0.0263 | composite z-score [8]: 1.18 | composite z-score [9]: -0.38 | composite z-score [10]: 0.844 | composite z-score [11]: 1.47 | z-score [12]: -3.12 | composite z-score [13]: 0.189 | composite z-score [14]: 0.324 | composite z-score [15]: 0.708 | composite z-score [16]: 0.216 | composite z-score [17]: 0.249 | composite z-score [18]: 0.76 | composite z-score [19]: 1.39 | composite z-score [20]: 0.832

CC(CO)N1C(=O)[C@@H]2C3C(=O)OCCC/C=C\[C@H]3OC23C=CCN(c2ccc4ccccc4c2)C(=O)[C@@H]13 (stereo not given in full)
composite z-score [1]: 0.0726 | composite z-score [2]: -0.146 | composite z-score [3]: 0.128 | z-score [4]: -0.317 (inactive) | composite z-score [5]: -1.01 | composite z-score [6]: -0.974 | composite z-score [7]: -1.04 | composite z-score [8]: -0.718 | composite z-score [9]: -1.17 | composite z-score [10]: -0.107 | composite z-score [11]: -0.711 | z-score [12]: 0.793 | composite z-score [13]: -1.22 | composite z-score [14]: 0.0827 | composite z-score [15]: -0.0356 | composite z-score [16]: -0.127 | composite z-score [17]: -0.273 | composite z-score [18]: -0.0675 | composite z-score [19]: 1.19 | composite z-score [20]: 0.169
